The panel holds about 83,000 compounds, 20% with a hit somewhere; the sample as a whole holds those more often.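 Single-concentration screen, 48 h exposure, 96-well plates. Endpoint: percent growth. Below 10 = active.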 Active and inactive are the calls of the source.
Key:
Assay in all cases: NCI-60 one-dose screen, 48 h (100 = growth as untreated, 0 = no growth, -100 = all killed)
Details in all cases: 10 µM unless noted
SR leukemia = test system: SR leukemia
RPMI-8226 leukemia = test system: RPMI-8226 leukemia
OVCAR-5 ovarian = test system: OVCAR-5 ovarian
OVCAR-4 ovarian = test system: OVCAR-4 ovarian
SK-OV-3 ovarian = test system: SK-OV-3 ovarian
IGROV1 ovarian = test system: IGROV1 ovarian
OVCAR-3 ovarian = test system: OVCAR-3 ovarian
HS 578T breast = test system: HS 578T breast
NCI/ADR-RES ovarian = test system: NCI/ADR-RES ovarian
T-47D breast = test system: T-47D breast
MDA-MB-435 melanoma = test system: MDA-MB-435 melanoma
SW-620 colon = test system: SW-620 colon
MCF7 breast = test system: MCF7 breast
HCT-116 colon = test system: HCT-116 colon
HCC-2998 colon = test system: HCC-2998 colon
KM12 colon = test system: KM12 colon
BT-549 breast = test system: BT-549 breast

Measured: growth

O=c1n(Cc2ccc3ccccc3c2)ccn1Cc1ccc2ccccc2c1
inactive: SR leukemia 97% | RPMI-8226 leukemia 104% | OVCAR-5 ovarian 82.1% | OVCAR-4 ovarian 69.3% | SK-OV-3 ovarian 90.5% | IGROV1 ovarian 91.6% | OVCAR-3 ovarian 100% | HS 578T breast 86.9% | NCI/ADR-RES ovarian 86.8% | T-47D breast 55.5% | MDA-MB-435 melanoma 107% | SW-620 colon 102% | MCF7 breast 97.6% | HCT-116 colon 70.6% | HCC-2998 colon 103% | KM12 colon 96.4%

CCCCCCNC(=O)Oc1ccc(/C(=C(\C)c2ccc(Cl)cc2)c2ccc(OCCN(CC)CC)cc2)cc1
inactive: RPMI-8226 leukemia 51.6% | OVCAR-5 ovarian 72.1% | OVCAR-4 ovarian 60.5% | SK-OV-3 ovarian 83.1% | IGROV1 ovarian 55.2% | OVCAR-3 ovarian 67.6% | HS 578T breast 67.5% | NCI/ADR-RES ovarian 72.7% | T-47D breast 39.7% | MDA-MB-435 melanoma 65% | SW-620 colon 18.2% | MCF7 breast 24.6% | HCT-116 colon 29.6% | HCC-2998 colon 78.7% | KM12 colon 44.6%
active: SR leukemia -10.8%

CCCCCCNC(=O)Oc1ccc(/C(=C(\C)c2ccc(OC)cc2)c2ccc(OCCN3CCCCC3)cc2)cc1
active: SR leukemia 0.84%
inactive: RPMI-8226 leukemia 44.7% | OVCAR-4 ovarian 63.1% | SK-OV-3 ovarian 70% | IGROV1 ovarian 53.8% | OVCAR-3 ovarian 80.9% | HS 578T breast 65.7% | NCI/ADR-RES ovarian 75.8% | T-47D breast 48% | BT-549 breast 70.4% | MDA-MB-435 melanoma 66.7% | SW-620 colon 55.3% | MCF7 breast 22.7% | HCT-116 colon 34.5% | HCC-2998 colon 80.6% | KM12 colon 43.5%

Cc1ccc(C(=O)N/N=C/c2cccc(Oc3ccccc3)c2)cn1
active: MDA-MB-435 melanoma -48%
inactive: SR leukemia 48.6% | RPMI-8226 leukemia 89.5% | OVCAR-5 ovarian 93.1% | OVCAR-4 ovarian 86.7% | SK-OV-3 ovarian 80% | IGROV1 ovarian 24% | OVCAR-3 ovarian 35.7% | HS 578T breast 50.8% | NCI/ADR-RES ovarian 19.8% | T-47D breast 66.3% | BT-549 breast 38.1% | SW-620 colon 29.3% | MCF7 breast 37.2% | HCT-116 colon 32.8% | HCC-2998 colon 55.4% | KM12 colon 22.8%

COc1cc(/C=C2\C(=O)Nc3ccc(Br)cc32)cc(OC)c1OC
inactive: SR leukemia 16.3% | RPMI-8226 leukemia 52.2% | OVCAR-5 ovarian 96.8% | OVCAR-4 ovarian 71.8% | SK-OV-3 ovarian 88.3% | IGROV1 ovarian 43% | HS 578T breast 63% | NCI/ADR-RES ovarian 42.7% | T-47D breast 53.2% | BT-549 breast 58.3% | MDA-MB-435 melanoma 21.2% | SW-620 colon 36.1% | MCF7 breast 24.2% | HCT-116 colon 37.3% | HCC-2998 colon 67.6% | KM12 colon 47.8%

CC(=O)N1N=C(c2ccc(Nc3nc(Nc4ccc(F)cc4)nc(Nc4ccc(Cl)cc4)n3)cc2)CC1c1ccc(Cl)cc1 (stereo not drawn)
inactive: SR leukemia 102% | RPMI-8226 leukemia 82.7% | OVCAR-4 ovarian 94.2% | SK-OV-3 ovarian 97.2% | IGROV1 ovarian 66.1% | OVCAR-3 ovarian 123% | HS 578T breast 95.8% | NCI/ADR-RES ovarian 91.1% | T-47D breast 68.1% | BT-549 breast 122% | MDA-MB-435 melanoma 115% | SW-620 colon 105% | MCF7 breast 91% | HCT-116 colon 86.4% | HCC-2998 colon 96.8% | KM12 colon 108%

COc1ccc(CN2c3ccccc3CCc3ccccc32)cc1F
inactive: SR leukemia 11.6% | OVCAR-5 ovarian 40.7% | OVCAR-4 ovarian 42% | IGROV1 ovarian 51.7% | HS 578T breast 30.2% | NCI/ADR-RES ovarian 11.1% | T-47D breast 47.1% | BT-549 breast 54% | SW-620 colon 20.5% | MCF7 breast 20.4% | HCC-2998 colon 30.7%
active: RPMI-8226 leukemia 8.72% | OVCAR-3 ovarian -41.7% | MDA-MB-435 melanoma -49.4% | HCT-116 colon 2.32%

CCCCNC(=O)Oc1ccc(/C(=C(\C)c2ccc(Cl)cc2)c2ccc(OCCN(CC)CC)cc2)cc1
inactive: RPMI-8226 leukemia 63.9% | OVCAR-5 ovarian 73.4% | OVCAR-4 ovarian 69.6% | SK-OV-3 ovarian 75.3% | IGROV1 ovarian 81.6% | HS 578T breast 74.4% | NCI/ADR-RES ovarian 81.4% | T-47D breast 42.2% | BT-549 breast 80.3% | MDA-MB-435 melanoma 66.4% | SW-620 colon 79.8% | MCF7 breast 30.1% | HCT-116 colon 51% | HCC-2998 colon 80.6% | KM12 colon 68.2%
active: SR leukemia 3.33%

CCOC(=O)c1c(C)nc2c(c1N)CC(=O)N2Cc1ccc(F)cc1
inactive: SR leukemia 99.5% | RPMI-8226 leukemia 80.1% | OVCAR-5 ovarian 103% | OVCAR-4 ovarian 94.7% | SK-OV-3 ovarian 95% | IGROV1 ovarian 104% | OVCAR-3 ovarian 99.5% | HS 578T breast 91.5% | NCI/ADR-RES ovarian 99% | T-47D breast 73.2% | MDA-MB-435 melanoma 99.8% | SW-620 colon 92.2% | MCF7 breast 96.1% | HCT-116 colon 87.6% | HCC-2998 colon 103% | KM12 colon 97.7%

CCCCCCNC(=O)Oc1ccc(/C(=C(\C)c2ccc(Cl)cc2)c2ccc(OCCN3CCCCC3)cc2)cc1
active: SR leukemia -22.4% | SW-620 colon 7.33% | MCF7 breast 7.75% | HCT-116 colon 6.05%
inactive: RPMI-8226 leukemia 17.7% | OVCAR-5 ovarian 72% | OVCAR-4 ovarian 36.7% | SK-OV-3 ovarian 56.3% | IGROV1 ovarian 54.8% | OVCAR-3 ovarian 58.4% | HS 578T breast 65.2% | NCI/ADR-RES ovarian 63.5% | T-47D breast 29.1% | BT-549 breast 64.4% | MDA-MB-435 melanoma 52.6% | HCC-2998 colon 62.9% | KM12 colon 36.5%

CCc1ccc(Oc2c(-c3ccc(OCc4ccc(Cl)cc4)cc3O)nn(C)c2C(F)(F)F)cc1
inactive: OVCAR-4 ovarian 12.5% | IGROV1 ovarian 24.3% | HCC-2998 colon 12.8%
active: SR leukemia -26.4% | RPMI-8226 leukemia -16.8% | SK-OV-3 ovarian -6.92% | OVCAR-3 ovarian -20.9% | HS 578T breast 7.74% | NCI/ADR-RES ovarian -3.62% | T-47D breast -8.15% | MDA-MB-435 melanoma 1.36% | SW-620 colon 7.28% | MCF7 breast 6.53% | HCT-116 colon -62.4% | KM12 colon -5.25%

Cc1ccc(S(=O)(=O)Oc2ccc(NC(=O)c3ccc(Cl)cc3)cc2)cc1
inactive: SR leukemia 93.6% | RPMI-8226 leukemia 97.6% | OVCAR-5 ovarian 107% | OVCAR-4 ovarian 96.5% | SK-OV-3 ovarian 98.5% | IGROV1 ovarian 97.8% | OVCAR-3 ovarian 103% | HS 578T breast 107% | NCI/ADR-RES ovarian 99.4% | T-47D breast 98.1% | BT-549 breast 90.8% | MDA-MB-435 melanoma 105% | SW-620 colon 103% | MCF7 breast 91.8% | HCT-116 colon 81% | HCC-2998 colon 104% | KM12 colon 103%

CC1(C)C2CC1C1(/C=N/NC(N)=S)C(C2)C(C#N)(C#N)C1(C#N)C#N (stereo not drawn)
inactive: RPMI-8226 leukemia 30.4% | OVCAR-5 ovarian 126% | OVCAR-4 ovarian 94.3% | SK-OV-3 ovarian 103% | IGROV1 ovarian 67.1% | OVCAR-3 ovarian 63.1% | HS 578T breast 88.7% | NCI/ADR-RES ovarian 93.5% | T-47D breast 64.1% | BT-549 breast 96.3% | MDA-MB-435 melanoma 88.6% | SW-620 colon 50% | MCF7 breast 59.2% | HCT-116 colon 40.7% | HCC-2998 colon 94.1% | KM12 colon 95.7%
active: SR leukemia 4.63%

O=C(O)CCC(=O)Nc1nnc(-c2ccccc2)s1
inactive: SR leukemia 95.6% | RPMI-8226 leukemia 99.4% | OVCAR-5 ovarian 107% | OVCAR-4 ovarian 109% | IGROV1 ovarian 112% | OVCAR-3 ovarian 101% | HS 578T breast 111% | NCI/ADR-RES ovarian 107% | T-47D breast 94.3% | BT-549 breast 102% | MDA-MB-435 melanoma 100% | SW-620 colon 108% | MCF7 breast 79.9% | HCT-116 colon 103% | HCC-2998 colon 102% | KM12 colon 103%

O=C1CN(CCN2CC(=O)N(Cc3ccccc3)C(=O)C2)CC(=O)N1Cc1ccccc1
inactive: SR leukemia 108% | RPMI-8226 leukemia 99.5% | OVCAR-5 ovarian 109% | OVCAR-4 ovarian 106% | SK-OV-3 ovarian 113% | IGROV1 ovarian 109% | OVCAR-3 ovarian 109% | HS 578T breast 96.7% | NCI/ADR-RES ovarian 103% | T-47D breast 99% | BT-549 breast 104% | MDA-MB-435 melanoma 106% | SW-620 colon 96.8% | MCF7 breast 94.7% | HCT-116 colon 98.6% | HCC-2998 colon 121% | KM12 colon 103%

COc1cc(C(=O)N2N=C(c3ccc(S(C)(=O)=O)cc3)CC2c2ccco2)cc(OC)c1OC (stereo not drawn)
inactive: RPMI-8226 leukemia 44.6% | OVCAR-5 ovarian 89.5% | OVCAR-4 ovarian 84.1% | SK-OV-3 ovarian 84.3% | HS 578T breast 74.9% | NCI/ADR-RES ovarian 63.1% | T-47D breast 59.3% | SW-620 colon 42.3% | MCF7 breast 37% | HCT-116 colon 50.6% | HCC-2998 colon 59.9% | KM12 colon 49.7%
active: SR leukemia 8.01% | IGROV1 ovarian -2.69% | OVCAR-3 ovarian 5% | MDA-MB-435 melanoma 6.67%

C=C1C(=O)O[C@H]2[C@H]1CC/C(COC(=O)CCSSCCC(=O)OC/C1=C/CC[C@@]3(C)O[C@H]3[C@H]3OC(=O)C(=C)[C@@H]3CC1)=C\CC[C@@]1(C)O[C@@H]21
inactive: OVCAR-5 ovarian 17.7% | OVCAR-4 ovarian 29.9% | SK-OV-3 ovarian 89.9% | NCI/ADR-RES ovarian 50.5% | MDA-MB-435 melanoma 10.8% | HCC-2998 colon 67% | KM12 colon 51.6%
active: SR leukemia -14.1% | RPMI-8226 leukemia -23.5% | IGROV1 ovarian -49.6% | OVCAR-3 ovarian -35.8% | HS 578T breast 7.57% | T-47D breast -8.54% | BT-549 breast -78.5% | SW-620 colon -77.7% | MCF7 breast -49.4% | HCT-116 colon -90.2%

COc1cccc(Oc2ccccc2NC(=O)CNC(=O)c2cccc3ccccc23)c1
inactive: RPMI-8226 leukemia 21.8% [5 µM] | OVCAR-5 ovarian 41.8% [5 µM] | OVCAR-4 ovarian 42.2% [5 µM] | SK-OV-3 ovarian 42.2% [5 µM] | IGROV1 ovarian 27.6% [5 µM] | HS 578T breast 24.7% [5 µM] | NCI/ADR-RES ovarian 15.3% [5 µM] | T-47D breast 62.3% [5 µM] | BT-549 breast 50.7% [5 µM] | SW-620 colon 22.4% [5 µM] | MCF7 breast 20.5% [5 µM] | HCC-2998 colon 25.5% [5 µM] | KM12 colon 13.5% [5 µM]
active: SR leukemia 5.26% [5 µM] | OVCAR-3 ovarian -23.7% [5 µM] | MDA-MB-435 melanoma -20.5% [5 µM] | HCT-116 colon 3.51% [5 µM]
